Measured values published in PubChem BioAssay (NCI).
About 83,000 compounds went through this panel and 20% of them were active in at least one assay; those are over-represented in the sample as a whole.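 96-well plates, one dose, 48 hours. Percent growth reported; active if below 10.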 A number with no mark means an inactive call. Calls of active or inactive are those of the source.

Columns and labels:
Assay in all cases: NCI-60 one-dose screen, 48 h (100 = growth as untreated, 0 = no growth, -100 = all killed)
Conditions in all cases: 10 µM unless noted
NCI-H23 lung = tested on: NCI-H23 lung
NCI-H226 lung = tested on: NCI-H226 lung
NCI-H322M lung = tested on: NCI-H322M lung
HOP-62 NSCLC = tested on: HOP-62 NSCLC
NCI-H460 lung = tested on: NCI-H460 lung
HOP-92 NSCLC = tested on: HOP-92 NSCLC
NCI-H522 lung = tested on: NCI-H522 lung
A549/ATCC NSCLC = tested on: A549/ATCC NSCLC
786-0 renal = tested on: 786-0 renal
COLO 205 colon = tested on: COLO 205 colon

| SMILES | growth (NCI-H23 lung) | growth (NCI-H226 lung) | growth (NCI-H322M lung) | growth (HOP-62 NSCLC) | growth (NCI-H460 lung) | growth (HOP-92 NSCLC) | growth (NCI-H522 lung) | growth (A549/ATCC NSCLC) | growth (786-0 renal) | growth (COLO 205 colon) |
| --- | --- | --- | --- | --- | --- | --- | --- | --- | --- | --- |
| CSc1[nH]c2ncnc(N)c2c1C#N | 91.4% | 73.6% | 82.9% | 94.9% | 99.6% | 118% | 82.6% | 101% | 99.7% | 117% |
| c1ccc(-c2nc(N3CCOCC3)c3c4c(sc3n2)CCCCC4)nc1 | 66.9% | 50.4% | 67.3% | 61% | 33.4% | -2.36% (active) | 29.5% | 51% | 75.9% | 52.4% |
| NCc1cn2cc(Cl)sc2n1 | 107% | 101% | 90.3% | 112% | 103% | 101% | 95.5% | 92.9% | 106% | 114% |
| C=C(CN1CCN(c2cccc(C(F)(F)F)n2)CC1)c1ccc(C(=O)Nc2ccccc2N)cc1 | 35.5% | 84.2% | 45.8% | 20.6% | 7.02% (active) | -12.1% (active) | -45.3% (active) | 27.3% | 7.8% (active) | 1.41% (active) |
| CCN(CC)CCC(=O)c1ccc(OC)c2ccccc12 | 90.8% | 115% | 90.9% | 83.4% | 99.8% | 102% | 12.6% | 100% | 98.7% | 109% |
| CCN(CC)CC(O)c1cc(-c2ccc(Cl)cc2)nc2c(C)c(Cl)ccc12 (stereo not given) | -89.3% (active) | -15.8% (active) | -82.5% (active) | -100% (active) | -86% (active) | -46.8% (active) | -76% (active) | -85.8% (active) | -95.9% (active) | -100% (active) |
| CCCCN(CC)CCCCCCCCCCN1CCCc2cc(OC)ccc21 | 13.2% | 103% | 54.2% | 106% | 28.5% | 31.8% | 38.8% | 91% | 60.4% | 83.4% |
| Cc1cc(N/N=C/c2nc(-c3ccc(Cl)cc3)oc2C)c2cc(Br)ccc2n1 | 96.4% | 92.9% | 72.5% | 100% | -47.4% (active) | 69.6% | -1.02% (active) | 17.1% | 24.6% | 91.6% |
| Cn1cc(-c2nc(-c3c[nH]c4ccccc34)cs2)c2cccnc21 | 49.6% | 65.9% | 58.9% | 33.3% | 16.8% | 30.4% | -3.47% (active) | 34.2% | 64.9% | -2.81% (active) |
| CC(C)[C@@H]1CC[C@]2(C(=O)NCCCCN=C(N)N)CC[C@]3(C)[C@H](CC[C@@H]4[C@@]5(C)CCC(=O)C(C)(C)[C@@H]5CC[C@]43C)[C@@H]12 | 69.3% | 84.1% | 73.8% | 72.6% | 58.9% | 57.6% | 19.5% | 80.9% | 70.7% | 2.37% (active) |
| COc1ccc2nc(NC(=O)c3cccnc3Nc3cc(OC)c(OC)c(OC)c3)sc2c1 | 22.6% | 10.9% | -54.3% (active) | 16.7% | 0.16% (active) | -64.6% (active) | 13.3% | -32.2% (active) | -66.9% (active) | 123% |
| OC(c1cc(-c2ccccc2)nc2ccc(Cl)cc12)C1CCCCN1 (stereo not given) | 66.9% | 71.3% | 41.8% | 93.3% | -16.8% (active) | 6.52% (active) | 59.7% | 21.7% | 66.8% | -60.9% (active) |
| COc1ccc(-c2cc(C(=O)N=Nc3c(O)[nH]c4ccccc34)no2)cc1 | 101% | 94% | 103% | 91.6% | 102% | 100% | 82.4% | 107% | 104% | 111% |
| CS(=O)CCCCCN=C=S (stereo not given) | 4.24% (active) | -8.26% (active) | 1.21% (active) | -7.49% (active) | 0.781% (active) | 19.5% | -25.4% (active) | -0.774% (active) | 9.82% (active) | -51.6% (active) |
| O=C1Nc2ccccc2C12CC(c1ccccc1)=NN2 (stereo not given) | 70% | 79.3% | 66.3% | 58.6% | 33.2% | 59.2% | 24.6% | 39.3% | 61.7% | 31.4% |
| O=C(Nc1ccc(Oc2ccc(F)cc2)c(Cl)c1)c1cccnc1 | 80% | 99.8% | 101% | 106% | 97% | 91.9% | 72.3% | 86% | 92.3% | 120% |
| CN(C)C(=O)c1cc2cnc(Nc3ccc(-c4csc5c(=O)cc(N6CCNCC6)oc45)cc3)nc2n1C1CCCC1 | 0.906% (active) | 16.1% | 23% | 21.4% | 7.5% (active) | 31.3% | 46.5% | 2.05% (active) | 7.89% (active) | 11% |
| C=C1CC[C@@H]2[C@](C)(COC(C)=O)[C@H](OC(C)=O)CC[C@@]2(C)[C@@H]1CC(Nc1ccc(S(=O)(=O)Nc2ccc(Cl)nn2)cc1)C1=CCOC1=O (stereo not given in full) | 58.2% | -10% (active) | 57% | 47.9% | 14.5% | 69.8% | -34.5% (active) | 61.6% | 58.8% | 18% |
| O=C(CN1CCN(c2cc3c(cc2F)c(=O)c(C(=O)N/N=C/c2ccccc2)cn3C2CC2)CC1)N/N=C\c1ccccc1 | 94.5% | 81.3% | 85.4% | 109% | 66.3% | 76% | 76.5% | 69.9% | 90.4% | 99.6% |
| Cc1ccc(-c2nc(/C=N/Nc3cc(C)nc4ccc(Cl)cc34)c(C)o2)cc1 | 44.5% | 81.3% | -82.5% (active) | 74.9% | -77.2% (active) | 29.9% | -69.5% (active) | -47.4% (active) | -93.2% (active) | -86% (active) |
| O=C(/C=C/c1cc2ccccc2[nH]c1=O)/C=C/c1cc2ccccc2[nH]c1=O | -41.6% (active) | -30.3% (active) | 86.9% | 0.443% (active) | -36.7% (active) | 68.7% | -51.1% (active) | -8% (active) | -59.5% (active) | -11.6% (active) |
| Cc1cc(OCc2ccc(C(F)(F)F)cc2)c2c(c1)C(=O)C=C(NCCN1CCCC1)C2=O | 84.5% | 93% | 80.9% | 83.1% | 43.9% | 60.1% | 87.6% | 54.3% | 58.5% | -77.4% (active) |
| CC[C@@H](C)OC(=O)c1nn(C(C)=O)c2ccccc12 | 91.6% | 85.1% | 107% | 105% | 112% | 104% | 87.1% | 90% | 103% | 108% |
| CCOC(=O)c1c2ncccc2n2c(=O)n(-c3ccc(Cl)cc3)nnc12 | 92.7% | 104% | 67.1% | 71.7% | 69.7% | 101% | 71.1% | 81.8% | 97.1% | 109% |
| N#CC1=C(N)Oc2c(ccc3ccccc23)C1c1cccs1 (stereo not given) | 18% | 40.9% | 39.1% | 25.5% | 0.254% (active) | 35.5% | -0.254% (active) | 22.5% | 31.9% | -54.9% (active) |
| COc1ccc(CN(c2ccc(C)cc2)C2OC(=O)c3ccccc32)cc1OC (stereo not given) | 106% | 91.1% | 99.6% | 106% | 101% | 91.3% | 97.2% | 88.3% | 98.5% | 138% |
| Cc1nn(-c2ccccc2)c2nc(C)n(-c3ccc(Br)cc3)c(=O)c12 | 16% | 49% | 51.3% | 35.1% | 7.92% (active) | 56.3% | -14.1% (active) | 21.3% | 43.3% | 1.32% (active) |
